Over roughly 33,000 sequences, “E-score (-0.5 to 0.5)” has its median near -0.021; the highest 2% begin near 0.32. The full list was thinned out, with the highest values kept by preference.
What follows are sequences tested against T1, Zap1 (UniProt P47043) (assay: PBM E-score (8-mer binding enrichment) (E-score (-0.5 to 0.5)); higher = stronger / more preferred TF binding). Details: protein concentration: 200 nM; construct: GST-full length.
T1 sequence: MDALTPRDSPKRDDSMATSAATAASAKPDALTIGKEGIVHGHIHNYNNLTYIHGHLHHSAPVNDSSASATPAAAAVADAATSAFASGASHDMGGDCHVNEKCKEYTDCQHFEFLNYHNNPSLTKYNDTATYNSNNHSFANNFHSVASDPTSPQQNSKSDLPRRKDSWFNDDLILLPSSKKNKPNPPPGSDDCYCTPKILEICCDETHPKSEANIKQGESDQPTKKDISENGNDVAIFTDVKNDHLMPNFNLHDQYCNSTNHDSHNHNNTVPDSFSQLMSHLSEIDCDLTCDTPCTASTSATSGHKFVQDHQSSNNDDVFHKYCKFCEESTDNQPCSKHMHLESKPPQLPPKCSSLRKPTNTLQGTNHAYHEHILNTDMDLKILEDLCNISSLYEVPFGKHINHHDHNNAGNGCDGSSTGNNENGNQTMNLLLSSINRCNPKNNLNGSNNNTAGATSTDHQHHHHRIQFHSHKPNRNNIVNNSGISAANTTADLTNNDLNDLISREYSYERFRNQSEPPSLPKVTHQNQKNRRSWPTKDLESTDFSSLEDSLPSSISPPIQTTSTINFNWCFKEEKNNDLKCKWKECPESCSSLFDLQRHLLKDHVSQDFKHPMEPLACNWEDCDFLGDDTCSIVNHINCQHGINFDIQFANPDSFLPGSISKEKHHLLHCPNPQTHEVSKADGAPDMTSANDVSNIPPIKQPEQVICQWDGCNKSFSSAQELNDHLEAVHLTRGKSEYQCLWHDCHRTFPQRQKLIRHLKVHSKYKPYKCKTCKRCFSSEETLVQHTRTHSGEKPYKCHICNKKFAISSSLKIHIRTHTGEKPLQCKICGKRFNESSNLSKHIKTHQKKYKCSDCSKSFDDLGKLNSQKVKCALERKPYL
Method: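 Universal 'all 10-mer' protein binding microarrays (Agilent AMADID 015681) probed with GST-tagged S. cerevisiae TFs (full-length or DBD) made by in vitro transcription/translation (PURExpress), about 100-200 nM. Bound TF was detected with fluorescent anti-GST. Each ungapped 8-mer (which stands for itself and its reverse complement) is scored by the PBM enrichment score (E-score), a modified Wilcoxon-Mann-Whitney statistic from -0.5 to +0.5, computed with the Universal PBM Analysis Suite. Scale: above 0.35 generally sequence-specific binding.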

Sequence | PBM E-score
AGGGTGAT | 0.427
CCCCCTAA | -0.277
ACCTATAT | 0.356
CCACCCAA | -0.0177
AGTACTTC | 0.148
CGGTAACC | 0.47
TCAGCTCA | -0.00847
CTCAGGCA | -0.158
GGAGGTCA | 0.136
GCCACTAC | -0.0479
CAAAACCC | 0.349
GCCACCCA | -0.0281
AACCCCGG | 0.337
GGTTACTA | 0.447
GTTCTTAA | 0.0134
CACCCTGA | 0.162
TACTGGGA | 0.0284
AAGTTGAT | -0.14
ACCAGCAA | 0.26
TGGATTAA | 0.0758
CGGGTTAG | 0.0706
CGAGAGGA | -0.0403
CCCCTAAA | 0.0485
ACCTAGGG | 0.119
ACCACAAG | 0.259

Sequence | PBM E-score
CGGTGCTC | 0.123
AGAAGAGA | -0.205
GCCCTTTA | -0.0495
ATAACCGC | 0.459
GCGTCGCC | -0.162
ACCACCGA | 0.172
ATATAACG | 0.183
AACCGCGG | 0.374
TGCCTTAA | -0.0666
CAGTACCC | 0.313
AACAACAC | 0.151
ATCCTTTA | 0.092
TACCACAA | 0.359
ATGTAACC | 0.395
AGGTCACT | 0.25
AACCTACT | 0.135
CCTCTCGC | -0.108
GTGATGTA | 0.013
AACCGGTG | -0.0964
CCAGTTAG | 0.00998
ACATACCA | -0.0785
CCGGTTTC | 0.0368
CAACCCCA | 0.42
CCACATCG | 0.0835
ACAAGTCC | -0.0469

Sequence | PBM E-score
GTTCAAAA | 0.0198
CCGCGCGA | 0.124
CACCTTTC | 0.0949
GGAGTTTA | -0.0721
CGCAACTA | 0.162
CGTGACCC | 0.418
AAGTTACG | 0.17
AGCTGTAG | -0.0501
ACGGTGAC | -0.0408
AAAAACTA | 0.175
AATGGTTG | 0.254
TCCCTCAA | 0.014
GATGGCAA | -0.0776
ACCCTGCA | 0.394
AATCTCGC | -0.0495
TACTTGCA | 0.0221
GTGACCCA | 0.389
GTAGGGAA | -0.112
CCAGGTTA | 0.382
AAGGTAAG | 0.0248
GGTAGCAA | 0.0702
AGCCCAAC | -0.0986
AACCCGAT | 0.31
ACCCTGAT | 0.344
GTGGGTGA | 0.0723

Sequence | PBM E-score
GCAACCAA | 0.231
CTGGAGGA | -0.216
AACAACCG | 0.1
AACCACAA | 0.34
CCAGGCCG | -0.0809
ACCTTAAT | 0.302
AAGGTACG | 0.0328
ATTTTTTC | 0.0779
GCGTTATA | 0.218
CATACCCC | 0.348
GAAGCAAC | 0.106
TCGTTAAA | -0.0347
TCCTCACA | 0.0409
CGGATTCC | -0.0353
AATAACGC | -0.0593
ATGGTCAC | 0.312
AGTTGTGA | 0.193
CACCAGGA | 0.0532
AGAAGTAG | -0.123
AGGGTCAT | 0.449
ACCCTCCA | 0.341
GGGTCCAC | -0.0924
CGCTGATA | -0.172
GGGGGGAA | -0.411
CACCGCGA | 0.0268

Sequence | PBM E-score
CTGGTTAA | 0.225
CCTCGAGG | 0.331
TATGGGGA | 0.145
GGTTACGA | 0.465
CAGGTTTC | 0.198
CAAAGTGC | -0.0833
AGAACCTG | 0.0538
ATTACCAA | 0.18
AAACCGAA | 0.114
ATCTGCTG | -0.184
GGAGGTTA | 0.36
TAACCGGA | 0.364
GCAGATGC | -0.337
CTACCCCA | 0.139
CCGACCTC | -0.0902
GTGTAACA | 0.0444
AAGTACCG | 0.134
ACATACGA | 0.0717
CGGAGTAG | -0.149
CTAACCCC | 0.178
ATGGCCAC | 0.185
AGGGTTCG | 0.0919
CGCTCACG | -0.0384
CAGTACCG | 0.104
GCCCACCC | 0.335

Sequence | PBM E-score
CAGCTGGC | -0.0978
CGATGGCG | -0.284
ATCCCTTA | 0.0364
AGGTTAAA | 0.376
AACCACCC | 0.353
AGGGTGGG | 0.334
GCAGGCTA | -0.25
ACATAACT | 0.149
GCTATCGA | -0.0297
ATGCCACC | -0.11
CTTATTTA | 0.0152
GTGGTAAC | 0.36
AGGCTAGA | -0.15
AGGGTCCG | -0.0112
CCCCTCGA | 0.169
CCGATAGC | -0.225
CCAATTAC | 0.103
CGGTTAAA | 0.328
AAGGTACC | 0.445
AATCGTCG | -0.21
AATTAACC | 0.327
AACAACAA | 0.181
ACCCACAA | 0.353
CGGTACCG | 0.38
AGGTCAAC | 0.118

Sequence | PBM E-score
CGCGGCAG | -0.049
AACCGGTA | 0.0841
CAAGGTAG | 0.303
GAACCCGA | 0.0725
GCGCTGTA | -0.043
CGATAACC | 0.46
GTAGGTGA | 0.0614
AGTTATCA | 0.186
CCGGGTGA | 0.218
AGTATCCG | -0.013
AAACCTTG | 0.0789
ACGTGAGC | -0.116
GAAGGTGA | 0.116
ACAAACCC | 0.0973
AGGGTTCC | 0.354
ACCCGTAC | 0.0183
AACTAATA | 0.314
CCCCTGTA | 0.02
GGCGGTCA | 0.12
CGGTGACC | 0.327
ACCCTTGC | 0.381
AGGGTCCA | 0.214
CCGGGTCA | 0.316
TCCATTAA | 0.13
ACAGCAAC | -0.00827

Sequence | PBM E-score
GCATGACC | 0.234
CGGAACTA | 0.141
GGGGTCAA | 0.266
CATCTTTC | -0.0278
GACTTAGC | -0.317
AAAGTGTG | 0.071
GCTTTAAC | 0.186
ACCTCGTC | 0.0929
GCGAACCC | 0.00303
AGGTATAT | 0.115
AAAGGGTC | 0.363
CCTAGAGA | -0.0434
CCCAAGGG | 0.326
CGCTGCGC | -0.373
CTAGCTCA | -0.147
GGCCTCTA | 0.0229
CATAGATG | -0.173
ATACACGC | -0.091
ATACTCTC | -0.15
CACCAAGA | 0.0172
ATAGGGTG | 0.214
ATCCCTCA | -0.0235
ATCCTTTG | 0.161
CCATCAAA | 0.0846
AAGCATAA | 0.0593

Sequence | PBM E-score
AGAGAATC | -0.152
TCCCTCCA | -0.134
AACGAATA | -0.00355
AAAAGGTC | 0.367
ACCCTTTA | 0.415
CACCCGGG | 0.129
AATACCCG | 0.177
TGGTAACA | 0.0812
AGGGGTGA | 0.219
ATATAACA | 0.176
ACCCACCT | 0.213
GAGTACCC | 0.342
AACGACCT | 0.211
ACTAACCT | 0.318
CAATTCCG | -0.00437
CGATCCAC | 0.00013
ACCACCCC | -0.00264
CTTATATA | 0.27
GCGTAAGC | -0.239
